Consider 25 compounds from PubChem BioAssay.

SMILES strings stand for the structures. A number with no mark means an inactive call. The source made the active and inactive calls.

The nature of this assay: PSAC antagonists in infected red cells, primary screen, cell-based, P. falciparum Indochina, OD700, 2 h (AID 1155).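 Further: lysis reports solute entry through the parasite surface anion channel PSAC; channel blockers reduce lysis of infected cells.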 To be noted: P. falciparum Indochina infected erythrocytes, osmotic lysis OD700; higher = more signal, called active from +8 up or from −8 down.
Turning to `CCCC[C@@H](O)C1=C(COC)Cn2c(=O)n(-c3ccccc3)c(=O)n2[C@H]1CO`, the z-score is -0.696.
The result for `CCN(CC)c1ccc(N2CC=CC34O[C@@H]5C=CCOC(=O)[C@@H]5[C@H]3C(=O)N(CCCO)[C@@H]4C2=O)cc1` (stereo not given in full) reads -0.655; that for `COCCOC(=O)N1C(=O)[C@@]2(c3cc(C#CCC(C(=O)OC)C(=O)OC)ccc31)[C@H](c1ccc(OCCO)cc1)N1[C@H](c3ccccc3)[C@H](c3ccccc3)OC(=O)[C@H]1[C@@H]2C(=O)N1CCCCCCC1`, 1.98.
As to `CCOC(=O)C1=CC[C@@H](c2ccc(F)cc2)N(S(=O)(=O)c2ccc(C)cc2)[C@H]1c1ccc([N+](=O)[O-])cc1`, the z-score is 1.12.
The result for `COC(=O)c1c(CC[C@@H](CO)NC(=O)N[C@@H](Cc2ccccc2)Cn2cc(-c3cncn3C)nn2)oc(C(C)=O)c1C(=O)OC` reads -0.182; that for `O=C(NCCO)C1=C[C@H](Oc2ccccc2I)[C@@H](O)[C@H](NCc2ccc(F)cc2)C1`, 1.82.
The figure for `CCCCN1CC=CC23O[C@@H]4/C=C\CCC(C)OC(=O)C4[C@H]2C(=O)N(C(C)CO)[C@@H]3C1=O` (stereo not given in full) is -0.0918; for `CC(C)C[C@@H]1NC(=O)C([C@@H](C)OCc2ccccc2)NC(=O)[C@@]23C(=O)N[C@@H](Cc4ccccc4)C2[C@H](C)[C@@]2(C)O[C@H]2C3/C=C/CC/C=C/CNC1=O` (stereo not given in full) it is -0.601; for `COCCOC(=O)N1C(=O)[C@@]2(c3cc(C#CCCO)ccc31)[C@H](C(=O)N1CCc3cc(OC)c(OC)cc3C1)[C@H]1C(=O)O[C@H](c3ccccc3)[C@H](c3ccccc3)N1[C@@H]2c1ccccc1OCCO` it is 0.928.
In the case of `COc1ccc([Si](C)(C)[C@H]2[C@H](CC(=O)N3Cc4ccccc4C[C@H]3CO)O[C@@]3(C(=O)N(Cc4cccc(N5C(=O)c6cccc7cccc5c67)c4)c4ccccc43)[C@@H]2C)cc1`, the z-score was 0.572.
The result for `CN1C(=O)C2C(C1=O)C1C=C(c3ccc(CO)cc3)C2C(c2cccs2)N1C` (stereo not given) reads 1.29; that for `CC(C)CNC(=O)[C@@]1(C)c2ccccc2C(=O)N(Cc2cc(F)cc(C(F)(F)F)c2)[C@H]1c1ccc(CO)cc1`, 0.684; that for `COc1ccc([Si](C)(C)[C@H]2[C@H](CCO)O[C@@]3(C(=O)N(Cc4ccc(N5CCOC5=O)cc4)c4ccccc43)[C@@H]2C)cc1`, 32.8 (active).
The figure for `CCCC=C(CCC)[C@@H](NC(=O)c1ccco1)c1ccc(C(=O)OC)cc1` is 0.324.
For the compound `CO[C@H]1O[C@H](CO)[C@@H](OC(=O)Nc2ccc(C(F)(F)F)cc2)[C@H](OC(=O)Nc2ccccc2-c2ccccc2)[C@@H]1OC(=O)Nc1ccccc1-c1ccccc1`, the z-score was 1.04.
`CC[C@H](C)C(=O)O[C@H]1CC[C@]2(C)C3=C(CCC2C1(C)C)[C@]1(C)CC[C@H]([C@H](C)CCCC(C)C)[C@@]1(C)CC3` (stereo not given in full): the z-score was -0.121.
As to `COCCn1c(C(=O)N2CCCC2)cc2c1C[C@H]1CN(C(=O)c3ccccc3)[C@@](Cc3ccccc3)(C(=O)OC)[C@@H]21`, the z-score was 0.103.
In the case of `C[C@]1(C(=O)NCC(F)(F)F)c2ccccc2C(=O)N(Cc2ccc(OC(F)(F)F)cc2)[C@H]1c1ccc(CO)cc1`, the z-score was 0.295.
The figure for `CN(C)CCCNC(=O)[C@@H]1c2ccccc2C(=O)N(C2Cc3ccccc3C2)[C@H]1c1ccc(CO)cc1` is 0.517; for `Cc1c(NC(=O)/C(C#N)=C/c2ccc(Cl)cc2)c(=O)n(-c2ccccc2)n1C` it is -0.238.
The result for `C=CCC(OC(C)=O)[C@@H]1[C@@H](N(Cc2ccc(-c3ccccc3)cc2)C(=O)c2cccc3ccccc23)c2cc(OCCCO)ccc2N1C(=O)c1ccc2ccccc2c1` (stereo not given in full) reads -0.35.
The result for `COCCOC(=O)N1C(=O)[C@@]2(c3ccccc31)[C@H](c1ccc(OCCO)cc1)N1[C@H](c3ccccc3)[C@H](c3ccccc3)OC(=O)[C@H]1[C@@H]2C(=O)N1CCN(c2ncccn2)CC1` reads 6.25; that for `C=C(/C(=C/C[C@@H](OC(C)=O)c1ccccc1OCCO)c1cc(C(=O)OC)ccc1OC)C(C)C`, 2.61.
For the compound `CCCC[C@H]1OB(O)C[C@H]2C1=C(COC)C[C@H]1C(=O)C=CC(=O)[C@H]12`, the z-score is 0.272.
On to `COc1ccc(NC(=O)O[C@H]2[C@H](OC(=O)Nc3ccc4c(c3)OCO4)[C@H](OC(=O)Nc3ccc4c(c3)OCO4)[C@@H](OC)O[C@@H]2CO)cc1`, for which the z-score was 1.26.
